Laboratory results from PubChem BioAssay (NCATS).
Records with an inconclusive call do not appear. Calls of active or inactive are those of the source. Calls come from the whole dose curve; as a rule, active = well fitted curve in the direction sought with a large enough effect; inconclusive = small, poorly fitted or top-dose-only effect, or another doubt; inactive = no such curve, though single readings can be large; an effect the other way counts as inactive or inconclusive.

Columns and labels:
[1] = qHTS for compounds that reverse cellular toxicity of Amyloid beta (A-beta) peptide in yeast: LOPAC Validation Assay (AID 720559)
Procedure, shortened: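 Medium dispensed, compounds pinned, A-beta yeast suspension added; plates held at 30 C for 48 hr; absorbance measured at 600 nm to gauge growth; values scaled between DMSO and FeCl3/clioquinol (equimolar) controls.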

[2] = qHTS for Activators of Parkin Expression: LOPAC Validation Assay (NLuc Reporter) (AID 720572)
Procedure, shortened: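 Neuronal cells with a Parkin promoter-driven FLuc/NLuc coincidence reporter were treated 24 h at 37 C in 7-point dose response (LOPAC). NLuc luminescence read after FLuc; signals normalized to DMSO and positive control (100%).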

[3] = qHTS for Activators of Parkin Expression: LOPAC Validation Assay (FLuc Reporter) (AID 720573)
Procedure, shortened: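 Cells seeded, 24 h; compounds pinned, 7-pt dose response; 24 h at 37 C/5% CO2; volume reduced; FLuc reagent 10 min RT; luminescence read. Normalization: DMSO = 0, positive control = 100%.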

Measured: Potency

O=C1Nc2ccc(I)cc2/C1=C/c1cc(Br)c(O)c(Br)c1
inactive: all assays above

Nc1nc2ccc(Cl)cc2c2nc(-c3ccco3)nn12
inactive: all assays above

COC(=O)C1=C(C)NC(C)=C([N+](=O)[O-])C1c1ccccc1C(F)(F)F (stereo not drawn)
inactive: all assays above

CCN(c1nc(N)c(C(=O)N=C(N)N)nc1Cl)C(C)C
inactive: all assays above

C=C(C)C1CC=C(C(=O)O)CC1 (stereo not drawn)
inactive: all assays above

O=c1[nH]c2cc(Cl)ccc2c(O)c1-c1ccc(Oc2ccccc2)cc1
inactive: all assays above

NC(N)=NC(N)=Nc1ccccc1
inactive: all assays above

NC(N)=NC(N)=Nc1cccc(Cl)c1
inactive: all assays above

O=C1OC(=O)C2C3CCC(O3)C12 (stereo not drawn)
inactive: all assays above

O=[N+]([O-])c1cccc2cn[nH]c12
inactive: all assays above

O=C(O)c1ccccc1Nc1cccc(OCc2ccc3ccccc3n2)c1
inactive: all assays above
